Over roughly 68,000 sequences, “fluorescence intensity (a.u.)” has its median near 9,100; the highest 2% begin near 16,000. What follows is part of a selection rich in the highest values, with near analogues and random picks from the rest.

The source of these data is paper PMC7819943, “Rice protein-binding microarrays: a tool to detect cis-acting elements near promoter regions in rice”.

Chain of OsWRKY34 (Q0JBA9 entry or part of it): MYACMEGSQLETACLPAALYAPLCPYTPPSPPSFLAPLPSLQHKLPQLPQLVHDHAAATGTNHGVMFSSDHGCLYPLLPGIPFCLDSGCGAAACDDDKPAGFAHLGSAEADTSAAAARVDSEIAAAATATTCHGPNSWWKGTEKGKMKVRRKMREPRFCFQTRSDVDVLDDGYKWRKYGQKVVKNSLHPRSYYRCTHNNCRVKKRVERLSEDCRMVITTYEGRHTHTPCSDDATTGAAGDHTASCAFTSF

In the test the target is OsWRKY34 (Oryza sativa, UniProt Q0JBA9 1-250). The test is described as follows: protein-binding microarray (RPBM); PBS, 2% BSA, 51.3 ng/ul salmon testes DNA, 50 uM zinc acetate, 200 nM TF, 25 C, 1 h; high values mean tight binding. Particulars: protein: recombinant; tags: N-terminal polyhistidine and DsRed monomer fusion (pET32a); label: CyDye5-dUTP incorporated in the synthesized complementary strand; 3' TTTTT single-stranded linker to array surface; dsDNA, one strand shown. The procedure, abridged:
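Binding signal here means per-feature fluorescence intensity in arbitrary units. The values were read on an Axon 4000B scanner after a custom Agilent array, double-stranded by primer extension with Cy5-dUTP, was incubated with 200 nM protein at 25 °C for 1 h in PBS with 2% BSA, salmon testes DNA and 50 µM zinc acetate, then washed. The proteins were transcription factors with an N-terminal polyhistidine tag and DsRed, expressed in E. coli BL21-CodonPlus and purified on Ni–NTA.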
Regarding “TTCATATACACATATAGTTTTACATATTTCATATTTTTTTCGGAGTCACCTAGTGCAG”, the binding signal was 9360 fluorescence intensity (a.u.).

With “TCCTCCTGTCTCTGCCTCTGCTCGGCTAGTCTAGTGTACTCGGAGTCACCTAGTGCAG”, the binding signal is 8810 fluorescence intensity (a.u.).

Take “CAGATTGTTTTCCATGATTCTTAGCCTCTCTGATGTTTGACGGAGTCACCTAGTGCAG”: the binding signal was 9640 fluorescence intensity (a.u.).

For the sequence “GGCCGGCGGGTGGCCGGGTGGGGAGGAGGTCGGCAGGGCGCGGAGTCACCTAGTGCAG”, the binding signal was 9780 fluorescence intensity (a.u.).

For the sequence “GGGTTTTGGAGTGGTGGTGGTGGAGGATTGGAGTTGGGGTCGGAGTCACCTAGTGCAG”, the binding signal is 11600 fluorescence intensity (a.u.).

Regarding “CACCGTTAATTTTTTCTCACATGTTTGACCATTCATCTTACGGAGTCACCTAGTGCAG”, the binding signal was 14400 fluorescence intensity (a.u.).

As to “GTTTTGAAAGGTATTGTTGGGTAGTAATAGGCTTCATCTTCGGAGTCACCTAGTGCAG”, the binding signal was 10200 fluorescence intensity (a.u.).

Regarding “ATCTTTTTACCCAATTCTTGATCACTCTTCTTGGTCGTTCCGGAGTCACCTAGTGCAG”, the binding signal was 8060 fluorescence intensity (a.u.).

On to “AATATTTTTTTTCTCAATCATTTCTTATCATTATTATTATCGGAGTCACCTAGTGCAG”, for which the binding signal was 8280 fluorescence intensity (a.u.).

Regarding “ATATTTGACGCCGTTGACTTTTTTAAACATGTTTGACCGTCGGAGTCACCTAGTGCAG”, the binding signal is 44400 fluorescence intensity (a.u.).

Turning to “TTGTTGTAAAGCTTATGGGTCTACTTTCATATGGTTTTGGCGGAGTCACCTAGTGCAG”, the binding signal is 64100 fluorescence intensity (a.u.).

With “GTGGGCCCCGCCCGTGTGATCGTGTCTCTGTTTCGTTTTCCGGAGTCACCTAGTGCAG”, the binding signal was 12100 fluorescence intensity (a.u.).

Regarding “AAGTGCTCGATCGGGAGCGGTGGTGGTGGTGGGGAGAGAGCGGAGTCACCTAGTGCAG”, the binding signal is 11300 fluorescence intensity (a.u.).

As for “TGTTGTTTTGGTCTACAGTTGTCTTTTGAGTTGTTGTATTCGGAGTCACCTAGTGCAG”, the binding signal is 12200 fluorescence intensity (a.u.).

Take “GCTCTATCTTTACTCGCCATTTAATCGTTGCCTCGCGCTCCGGAGTCACCTAGTGCAG”: the binding signal was 16900 fluorescence intensity (a.u.).

As to “TGAAAGGGGTTGATGTGTGGTGAAGGGTAGGTAATTTGTACGGAGTCACCTAGTGCAG”, the binding signal was 10700 fluorescence intensity (a.u.).

On to “TTTCACTTGCTTGTTTTTCATGTCCACACTTCCCAACTCACGGAGTCACCTAGTGCAG”, for which the binding signal was 16600 fluorescence intensity (a.u.).

As to “TAATTTTTATAGGCCTGTTCATATTTTCTACCGTTGATTTCGGAGTCACCTAGTGCAG”, the binding signal was 10300 fluorescence intensity (a.u.).

Turning to “GTAGCCGCTTCCTGCCTTCCTTCCCCTTGCTCTTGCATTTCGGAGTCACCTAGTGCAG”, the binding signal was 8340 fluorescence intensity (a.u.).

In the case of “ATCTTATTAATTAATTCTTTGTGTTTCATATTATTCTAATCGGAGTCACCTAGTGCAG”, the binding signal was 10300 fluorescence intensity (a.u.).

Take “TGCGTCCCTCTTCCTTCATTCTCCTGACGCCTAGGGCCCACGGAGTCACCTAGTGCAG”: the binding signal is 8280 fluorescence intensity (a.u.).

As to “CGCCGCCGCTCGCCGACGTCGCCGCCATCGCCATTACAGCCGGAGTCACCTAGTGCAG”, the binding signal was 8980 fluorescence intensity (a.u.).

As for “TTGGTCGCATTTCGGGTGGTGGTGGTGGTGGTGGTGGTGGCGGAGTCACCTAGTGCAG”, the binding signal is 13200 fluorescence intensity (a.u.).

With “TCAGTCATCGTAAATTATTGTGATTTTTTAGGGAGGGGTGCGGAGTCACCTAGTGCAG”, the binding signal is 9130 fluorescence intensity (a.u.).

“TATTTGGTTTTGTAGGGGTTGGTTTGGGAAAATTGGAAAGCGGAGTCACCTAGTGCAG”: the binding signal was 16400 fluorescence intensity (a.u.).

As to “GCAACCTCAGGATGCTCCACGAGCTTTCTCTTAGCTACAACGGAGTCACCTAGTGCAG”, the binding signal was 17000 fluorescence intensity (a.u.).

For the sequence “GGTCAAATTCTCATTTTGCAATATCCCACAGCTAATTACACGGAGTCACCTAGTGCAG”, the binding signal was 9540 fluorescence intensity (a.u.).

For the sequence “TTCCTTTGTTTAGTTGTTTGTTTTACATTCCACTCTACTACGGAGTCACCTAGTGCAG”, the binding signal was 9220 fluorescence intensity (a.u.).

On to “TTCAAAATATTTGACACCGTTGACTTTTTAGTACGTGTTTCGGAGTCACCTAGTGCAG”, for which the binding signal was 18200 fluorescence intensity (a.u.).

Consider “TCTTCTTCTTGTTGTTCTTGTTCTTTCTTCTTCCCCTTTTCGGAGTCACCTAGTGCAG”, for which the binding signal was 18800 fluorescence intensity (a.u.).

As to “CATGGTGACATGTTGTGGGGCTGTGTCTTGTGGGTACAGTCGGAGTCACCTAGTGCAG”, the binding signal is 8650 fluorescence intensity (a.u.).

For the sequence “TAGTTTTCTCATGTTCATCAATTTAAATACCTAACAATACCGGAGTCACCTAGTGCAG”, the binding signal was 8180 fluorescence intensity (a.u.).

For “TTTGGGTGGTGGCAGTTGACAGAAGAGAGTGAGCACACAGCGGAGTCACCTAGTGCAG”, the binding signal was 8270 fluorescence intensity (a.u.).

On to “GGGTTTGGGGTTGCGATTGGGATTGGTAGGGAGGCTGATGCGGAGTCACCTAGTGCAG”, for which the binding signal is 8280 fluorescence intensity (a.u.).

As for “ACATAACACCACTTGATACTATTTCTCTTAATTAATTACTCGGAGTCACCTAGTGCAG”, the binding signal was 9670 fluorescence intensity (a.u.).

For the sequence “CCGCGGGCTTGGCTTGGCTGGCACCCTCTCCTTCTCGTCTCGGAGTCACCTAGTGCAG”, the binding signal was 10300 fluorescence intensity (a.u.).

On to “TCGTTTTTCTCTTTAGTGTGTGTGTGTTGCGTTTTTGCAACGGAGTCACCTAGTGCAG”, for which the binding signal is 10300 fluorescence intensity (a.u.).

Take “CAGGTAATGGATTGATTGCAGGGTTGGGATTTGACCAGGTCGGAGTCACCTAGTGCAG”: the binding signal is 11300 fluorescence intensity (a.u.).

Consider “CTTTCATATATGTGTGTGCTATGATTTGTTTTCTTCCTCACGGAGTCACCTAGTGCAG”, for which the binding signal was 11900 fluorescence intensity (a.u.).

“CTACTTGTGCTGTGTCTTTGTTTTTCTTTCACATTTCTAGCGGAGTCACCTAGTGCAG”: the binding signal was 14300 fluorescence intensity (a.u.).

As for “AAAATTTTATTTTTCATGTGTGGCTTATTGTCCTTTTTTGCGGAGTCACCTAGTGCAG”, the binding signal is 9470 fluorescence intensity (a.u.).

“ATAATCTCCACATGCATCGTCGCTGTATTTTTTGGTTTCACGGAGTCACCTAGTGCAG”: the binding signal is 8510 fluorescence intensity (a.u.).
